{
  "source": "the supplement of paper PMC3545927",
  "target": "furin, P09958",
  "sequence (P09958 whole entry, the tested form may be a part)": "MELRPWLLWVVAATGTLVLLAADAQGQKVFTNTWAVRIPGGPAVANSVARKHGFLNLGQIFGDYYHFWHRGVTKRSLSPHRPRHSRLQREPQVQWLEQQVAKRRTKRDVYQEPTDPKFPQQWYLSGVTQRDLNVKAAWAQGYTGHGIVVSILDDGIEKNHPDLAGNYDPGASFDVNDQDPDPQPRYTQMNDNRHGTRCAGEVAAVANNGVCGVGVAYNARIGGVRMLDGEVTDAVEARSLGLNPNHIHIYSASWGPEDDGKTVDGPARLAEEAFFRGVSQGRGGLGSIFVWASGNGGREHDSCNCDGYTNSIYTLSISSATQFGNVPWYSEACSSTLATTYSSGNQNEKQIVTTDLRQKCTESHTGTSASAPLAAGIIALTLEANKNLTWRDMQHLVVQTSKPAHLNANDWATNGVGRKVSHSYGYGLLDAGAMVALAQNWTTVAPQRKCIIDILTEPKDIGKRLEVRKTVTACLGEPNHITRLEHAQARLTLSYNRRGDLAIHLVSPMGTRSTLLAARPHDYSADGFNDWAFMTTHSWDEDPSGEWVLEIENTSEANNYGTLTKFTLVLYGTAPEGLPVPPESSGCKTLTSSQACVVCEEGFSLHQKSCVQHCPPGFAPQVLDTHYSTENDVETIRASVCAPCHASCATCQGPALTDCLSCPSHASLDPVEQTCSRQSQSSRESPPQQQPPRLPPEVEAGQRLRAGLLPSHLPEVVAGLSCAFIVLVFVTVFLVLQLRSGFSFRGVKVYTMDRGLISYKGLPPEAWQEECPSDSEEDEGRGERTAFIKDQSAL",
  "assay": "furin cleavage Z-score vs untreated control; higher = more cleavage, active = 3.5 or more, inactive = 1 or less, 8 variable residues between constant flanks",
  "procedure": "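Multiplexed peptide-cDNA fusion cleavage assay. 8-mer variable peptides flanked by constant Cys-Ala (N-term) and Ala-Gly-Asn-Ala-Ser-Ala-Ser-Ala (C-term) and conjugated to a cDNA oligonucleotide were bead-immobilised via the N-terminus. They were treated with purified furin at a 1:10 enzyme:substrate ratio in 50 mM HEPES pH 7.5, 1 mM CaCl2, 100 mM NaCl for 7.5, 15 or 30 min. Released cDNA was counted by next-generation sequencing, and log counts versus no-furin controls were lowess-adjusted and converted to robust Z-scores.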",
  "note": "This is one part of the list. The hit rate among all sequences tested is not known here.",
  "data": [
    {"sequence": "CATTPCFGSWAGNASASA", "note": "[HC66]", "values": [
      {"measurement": "furin cleavage Z-score", "setting": "7.5 min", "result": "0.204 (inactive)"},
      {"measurement": "furin cleavage Z-score", "setting": "15 min", "result": "0.119 (inactive)"},
      {"measurement": "furin cleavage Z-score", "setting": "30 min", "result": "-0.471 (inactive)"}
    ]},
    {"sequence": "CARPFRQVLAAGNASASA", "note": "[FS-2738]", "values": [
      {"measurement": "furin cleavage Z-score", "setting": "7.5 min", "result": "-0.792 (inactive)"},
      {"measurement": "furin cleavage Z-score", "setting": "15 min", "result": "0.095 (inactive)"},
      {"measurement": "furin cleavage Z-score", "setting": "30 min", "result": "-0.451 (inactive)"}
    ]},
    {"sequence": "CARKRRAPLAAGNASASA", "note": "[FS-2698]", "values": [
      {"measurement": "furin cleavage Z-score", "setting": "7.5 min", "result": "6.06 (active)"},
      {"measurement": "furin cleavage Z-score", "setting": "15 min", "result": "7.82 (active)"},
      {"measurement": "furin cleavage Z-score", "setting": "30 min", "result": "7.26 (active)"}
    ]},
    {"sequence": "CARKRRKGKAAGNASASA", "note": "[FS-2973]", "values": [
      {"measurement": "furin cleavage Z-score", "setting": "7.5 min", "result": "-1.27 (inactive)"},
      {"measurement": "furin cleavage Z-score", "setting": "15 min", "result": 1.85},
      {"measurement": "furin cleavage Z-score", "setting": "30 min", "result": "0.732 (inactive)"}
    ]},
    {"sequence": "CARKRRAPHGAGNASASA", "note": "[FS-2493]", "values": [
      {"measurement": "furin cleavage Z-score", "setting": "7.5 min", "result": "4.63 (active)"},
      {"measurement": "furin cleavage Z-score", "setting": "15 min", "result": "5.64 (active)"},
      {"measurement": "furin cleavage Z-score", "setting": "30 min", "result": "5.6 (active)"}
    ]},
    {"sequence": "CARKRRRQHGAGNASASA", "note": "[FS-2974]", "values": [
      {"measurement": "furin cleavage Z-score", "setting": "7.5 min", "result": "-0.939 (inactive)"},
      {"measurement": "furin cleavage Z-score", "setting": "15 min", "result": "-0.0293 (inactive)"},
      {"measurement": "furin cleavage Z-score", "setting": "30 min", "result": "0.389 (inactive)"}
    ]},
    {"sequence": "CALSTTGEIPAGNASASA", "note": "[HC844]", "values": [
      {"measurement": "furin cleavage Z-score", "setting": "7.5 min", "result": "0.383 (inactive)"},
      {"measurement": "furin cleavage Z-score", "setting": "15 min", "result": "-0.16 (inactive)"},
      {"measurement": "furin cleavage Z-score", "setting": "30 min", "result": "0.771 (inactive)"}
    ]},
    {"sequence": "CARRKRAGGGAGNASASA", "note": "[FS-2067]", "values": [
      {"measurement": "furin cleavage Z-score", "setting": "7.5 min", "result": "4.24 (active)"},
      {"measurement": "furin cleavage Z-score", "setting": "15 min", "result": "4.92 (active)"},
      {"measurement": "furin cleavage Z-score", "setting": "30 min", "result": "5.33 (active)"}
    ]},
    {"sequence": "CARRKRKSQRAGNASASA", "note": "[FS-2402]", "values": [
      {"measurement": "furin cleavage Z-score", "setting": "7.5 min", "result": 1.07},
      {"measurement": "furin cleavage Z-score", "setting": "15 min", "result": 2.8},
      {"measurement": "furin cleavage Z-score", "setting": "30 min", "result": "3.58 (active)"}
    ]},
    {"sequence": "CARRKRLRHRAGNASASA", "note": "[FS-3054]", "values": [
      {"measurement": "furin cleavage Z-score", "setting": "7.5 min", "result": "-0.105 (inactive)"},
      {"measurement": "furin cleavage Z-score", "setting": "15 min", "result": "-0.397 (inactive)"},
      {"measurement": "furin cleavage Z-score", "setting": "30 min", "result": "-1.97 (inactive)"}
    ]},
    {"sequence": "CARRKRRQTGAGNASASA", "note": "[FS-2516]", "values": [
      {"measurement": "furin cleavage Z-score", "setting": "7.5 min", "result": "8.82 (active)"},
      {"measurement": "furin cleavage Z-score", "setting": "15 min", "result": "9.35 (active)"},
      {"measurement": "furin cleavage Z-score", "setting": "30 min", "result": "7.88 (active)"}
    ]},
    {"sequence": "CARRKRFPGKAGNASASA", "note": "[FS-1918]", "values": [
      {"measurement": "furin cleavage Z-score", "setting": "7.5 min", "result": "0.56 (inactive)"},
      {"measurement": "furin cleavage Z-score", "setting": "15 min", "result": 2.63},
      {"measurement": "furin cleavage Z-score", "setting": "30 min", "result": 3.28}
    ]},
    {"sequence": "CARSCRILHKAGNASASA", "note": "[FS-2457]", "values": [
      {"measurement": "furin cleavage Z-score", "setting": "7.5 min", "result": "0.718 (inactive)"},
      {"measurement": "furin cleavage Z-score", "setting": "15 min", "result": "0.25 (inactive)"},
      {"measurement": "furin cleavage Z-score", "setting": "30 min", "result": "0.502 (inactive)"}
    ]},
    {"sequence": "CARRKRRHHKAGNASASA", "note": "[FS-1969]", "values": [
      {"measurement": "furin cleavage Z-score", "setting": "7.5 min", "result": 1.16},
      {"measurement": "furin cleavage Z-score", "setting": "15 min", "result": "4.53 (active)"},
      {"measurement": "furin cleavage Z-score", "setting": "30 min", "result": "5.66 (active)"}
    ]},
    {"sequence": "CARRKRIVGGAGNASASA", "note": "[FS-2228]", "values": [
      {"measurement": "furin cleavage Z-score", "setting": "7.5 min", "result": "0.169 (inactive)"},
      {"measurement": "furin cleavage Z-score", "setting": "15 min", "result": 1.22},
      {"measurement": "furin cleavage Z-score", "setting": "30 min", "result": 2.08}
    ]},
    {"sequence": "CAHLEVVTSTAGNASASA", "note": "[HC2275]", "values": [
      {"measurement": "furin cleavage Z-score", "setting": "7.5 min", "result": "-0.0236 (inactive)"},
      {"measurement": "furin cleavage Z-score", "setting": "15 min", "result": "-0.0472 (inactive)"},
      {"measurement": "furin cleavage Z-score", "setting": "30 min", "result": "-0.103 (inactive)"}
    ]},
    {"sequence": "CAVTPCSAHLAGNASASA", "note": "[HC2470]", "values": [
      {"measurement": "furin cleavage Z-score", "setting": "7.5 min", "result": "-2.91 (inactive)"},
      {"measurement": "furin cleavage Z-score", "setting": "15 min", "result": "-0.94 (inactive)"},
      {"measurement": "furin cleavage Z-score", "setting": "30 min", "result": "-1.39 (inactive)"}
    ]},
    {"sequence": "CATSLTGRDKAGNASASA", "note": "[HC683]", "values": [
      {"measurement": "furin cleavage Z-score", "setting": "7.5 min", "result": "0.711 (inactive)"},
      {"measurement": "furin cleavage Z-score", "setting": "15 min", "result": "0.726 (inactive)"},
      {"measurement": "furin cleavage Z-score", "setting": "30 min", "result": "0.633 (inactive)"}
    ]},
    {"sequence": "CAVCTTPCSGAGNASASA", "note": "[HC1950]", "values": [
      {"measurement": "furin cleavage Z-score", "setting": "7.5 min", "result": "-1.68 (inactive)"},
      {"measurement": "furin cleavage Z-score", "setting": "15 min", "result": 1.7},
      {"measurement": "furin cleavage Z-score", "setting": "30 min", "result": "0.388 (inactive)"}
    ]},
    {"sequence": "CAHSTDATSIAGNASASA", "note": "[HC820]", "values": [
      {"measurement": "furin cleavage Z-score", "setting": "7.5 min", "result": "0.202 (inactive)"},
      {"measurement": "furin cleavage Z-score", "setting": "15 min", "result": "-1.29 (inactive)"},
      {"measurement": "furin cleavage Z-score", "setting": "30 min", "result": "0.297 (inactive)"}
    ]},
    {"sequence": "CATIETITLPAGNASASA", "note": "[HC896]", "values": [
      {"measurement": "furin cleavage Z-score", "setting": "7.5 min", "result": "-1.51 (inactive)"},
      {"measurement": "furin cleavage Z-score", "setting": "15 min", "result": "0.877 (inactive)"},
      {"measurement": "furin cleavage Z-score", "setting": "30 min", "result": "-0.833 (inactive)"}
    ]},
    {"sequence": "CAMEFCSQHLAGNASASA", "note": "[HC1707]", "values": [
      {"measurement": "furin cleavage Z-score", "setting": "7.5 min", "result": "0.147 (inactive)"},
      {"measurement": "furin cleavage Z-score", "setting": "15 min", "result": "0.288 (inactive)"},
      {"measurement": "furin cleavage Z-score", "setting": "30 min", "result": "-0.0248 (inactive)"}
    ]},
    {"sequence": "CAMEEVSQHLAGNASASA", "note": "[HC3]", "values": [
      {"measurement": "furin cleavage Z-score", "setting": "7.5 min", "result": "0.556 (inactive)"},
      {"measurement": "furin cleavage Z-score", "setting": "15 min", "result": 1.13},
      {"measurement": "furin cleavage Z-score", "setting": "30 min", "result": 2.1}
    ]},
    {"sequence": "CARRKKSQDGAGNASASA", "note": "[FS-1775]", "values": [
      {"measurement": "furin cleavage Z-score", "setting": "7.5 min", "result": "0.168 (inactive)"},
      {"measurement": "furin cleavage Z-score", "setting": "15 min", "result": "-0.316 (inactive)"},
      {"measurement": "furin cleavage Z-score", "setting": "30 min", "result": "0.531 (inactive)"}
    ]},
    {"sequence": "CARRKRQIYGAGNASASA", "note": "[FS-3055]", "values": [
      {"measurement": "furin cleavage Z-score", "setting": "7.5 min", "result": 2.2},
      {"measurement": "furin cleavage Z-score", "setting": "15 min", "result": "5.1 (active)"},
      {"measurement": "furin cleavage Z-score", "setting": "30 min", "result": "6.81 (active)"}
    ]},
    {"sequence": "CARRVRDKDGAGNASASA", "note": "[FS-2300]", "values": [
      {"measurement": "furin cleavage Z-score", "setting": "7.5 min", "result": "0.77 (inactive)"},
      {"measurement": "furin cleavage Z-score", "setting": "15 min", "result": 1.62},
      {"measurement": "furin cleavage Z-score", "setting": "30 min", "result": 2.04}
    ]},
    {"sequence": "CARRKRDLDGAGNASASA", "note": "[FS-3052]", "values": [
      {"measurement": "furin cleavage Z-score", "setting": "7.5 min", "result": "11.5 (active)"},
      {"measurement": "furin cleavage Z-score", "setting": "15 min", "result": "11.4 (active)"},
      {"measurement": "furin cleavage Z-score", "setting": "30 min", "result": "8.25 (active)"}
    ]},
    {"sequence": "CARRKRQVRRAGNASASA", "note": "[FS-2370]", "values": [
      {"measurement": "furin cleavage Z-score", "setting": "7.5 min", "result": "6.85 (active)"},
      {"measurement": "furin cleavage Z-score", "setting": "15 min", "result": "8.4 (active)"},
      {"measurement": "furin cleavage Z-score", "setting": "30 min", "result": "6.39 (active)"}
    ]},
    {"sequence": "CARRKRQVYGAGNASASA", "note": "[FS-3204]", "values": [
      {"measurement": "furin cleavage Z-score", "setting": "7.5 min", "result": "6.12 (active)"},
      {"measurement": "furin cleavage Z-score", "setting": "15 min", "result": "7.43 (active)"},
      {"measurement": "furin cleavage Z-score", "setting": "30 min", "result": "7.08 (active)"}
    ]}
  ]
}
